# Screening results (PubChem)
# TRPML1 ag: human mucolipin-1 channel agonism. Q9GZU1. TRPML1-expressing cells, Ca2+ dye fluorescence, FDSS. activation, % (no concentration beside the values). 0.12% of 410,000 active; in the data active means activation above about 50%; inconclusive means mostly about 30% to 49%; further: 0% is about no effect
# Target sequence (Q9GZU1 whole entry, looked up): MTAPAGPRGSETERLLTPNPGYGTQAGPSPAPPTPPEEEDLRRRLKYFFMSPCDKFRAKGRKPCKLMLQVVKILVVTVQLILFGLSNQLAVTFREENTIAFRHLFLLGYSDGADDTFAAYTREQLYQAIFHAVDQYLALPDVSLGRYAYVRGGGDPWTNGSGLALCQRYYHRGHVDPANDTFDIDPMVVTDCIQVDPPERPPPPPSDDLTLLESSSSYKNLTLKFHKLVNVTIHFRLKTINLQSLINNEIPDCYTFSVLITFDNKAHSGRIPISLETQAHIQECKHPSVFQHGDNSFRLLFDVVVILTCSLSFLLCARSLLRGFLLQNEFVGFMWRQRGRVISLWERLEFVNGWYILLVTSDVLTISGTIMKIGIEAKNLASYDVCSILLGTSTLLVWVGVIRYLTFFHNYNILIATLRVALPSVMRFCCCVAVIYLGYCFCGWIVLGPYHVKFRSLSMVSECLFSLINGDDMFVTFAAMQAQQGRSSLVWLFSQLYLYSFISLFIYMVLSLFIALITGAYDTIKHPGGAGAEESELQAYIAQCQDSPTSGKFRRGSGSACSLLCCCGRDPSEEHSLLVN
#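 Tetracycline-induced TRPML1-DL cells are seeded and incubated overnight before loading with a no-wash Ca2+ dye and quencher. Agonist activity is taken from the 110 s fluorescence read following compound pin-transfer on an FDSS, before EC80 54-4 challenge.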
# Vif-APOBEC3F blk: Vif-A3F binding inhibition. Potency, µM (series often up to 46.1 µM), inactives show at the top dose activity, negative = active. 0.2% of 390,000 active. AID 602313. HeLa A3F-eYFP + Vif (tagged APOBEC3F with the HIV-1 protein that degrades it), YFP fluorescence increase; further: potency means the concentration at half of the fitted maximal effect; % of control where 0% means no effect; nearly all actives have a fitted effect of over 65% in size
#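 HeLa cells stably expressing Vif plus C-terminally eYFP-tagged A3F were seeded, incubated overnight at 37 deg C, dosed with compound, incubated overnight again at 37 deg C. Yellow fluorescence (Ex 488/Em 500-530) reported blocked Vif-mediated A3F-eYFP degradation.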
# TRPML1 inh: human mucolipin-1 channel inhibition; Q9GZU1; TRPML1-inducible cells, Ca2+ dye fluorescence, FDSS; stronger effect = lower value; inhibition of EC80 agonist-evoked calcium signal; activity change, negative = inhibition, % (concentration not given with the values); 0.02% of 390,000 active; AID 624415; in the data active means activity change below about -50%; inconclusive means between about -30% and that limit;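 further: stimulus is agonist 54-4 at its EC80 concentration; on the % scale 0 is the no-effect control and ±100 the full control effect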
#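 TRPML1-DL cells, Tet-induced overnight (~16 h, 37 °C) at 1,500 cells/well, were loaded with Ca8 no-wash dye plus quencher for 45-90 min at room temperature. Compounds were pinned during FDSS kinetic reading; agonist 54-4 at EC80 (4 uM final) then added.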
# AT treatment: candidate therapy for ataxia-telangiectasia. Potency, µM (titrated, usually from 57.5 µM), without a hit: at the top dose activation, most hits filed as activators. AID 485349. F2112 A-T fibroblasts, KAP-1 phosphorylation AlphaLISA; neocarzinostatin DNA damage 30 min before lysis. 0.19% of 320,000 active; further: potency means the concentration at half of the fitted maximal effect; % of control where 0% means no effect; nearly all actives have a fitted effect of over 45% in size
#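 hTERT-immortalized A-T patient fibroblasts (F2112), 500 cells/well in OPTI-MEM, 1% FBS, got compounds for 60 min, then NCS for 30 min at 37C. Lysates were then assayed for phospho-KAP-1 by AlphaLISA (anti-pKAP1 donor, anti-KAP1 acceptor beads), 6 hr at 25C.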
# Vif-APOBEC3G blk: blocks the Vif interaction with human APOBEC3G; Q9HC16; HeLa A3G-eYFP + Vif (tagged APOBEC3G with the HIV-1 protein that degrades it), YFP fluorescence, overnight; Potency, µM (series often up to 46.1 µM), inactives show at the top dose activity, negative = active, actives largely listed as inhibitors; 0.076% of 410,000 active; AID 602310; further: potency means the concentration at half of the fitted maximal effect; on the % scale 0 is the no-effect control and ±100 the full control effect; nearly all actives have a fitted effect of over 60% in size
#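 HeLa cells stably expressing Vif and C-terminally eYFP-tagged A3G, seeded overnight at 37 deg C, then exposed to compound by pintool overnight at 37 deg C. Rise in yellow fluorescence (Ex 488/Em 500-530, Acumen) marks blocked Vif-driven A3G degradation.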
# The depositor's hits bear a star; ? = inconclusive; · = no result given. Compounds with a hit are over-represented: about 0.54% of the library has one in this group of screens. Unless noted, the call rests on the fitted dose curve; in most records, active means well fitted curve in the direction sought with a large enough effect; inconclusive means small, poorly fitted or top-dose-only effect, or another doubt; inactive means no such curve, though single readings can be large; an effect the other way counts as inactive or inconclusive.
SMILES,TRPML1 ag,Vif-APOBEC3F blk,TRPML1 inh,AT treatment,Vif-APOBEC3G blk
CN(C)CCN(C(=O)/C=C/c1cccs1)c1nc2c(F)cc(F)cc2s1,0,11µM*,-2,1%,-18%
Cc1nn(-c2ccccc2)c2c1N(CCCC(=O)NCc1ccc(OC(C)C)cc1)C(=O)CS2,0,-7%,0,·,?
N#CC1=C(N)Oc2cc(N)ccc2C1c1cccc(F)c1 (configuration not stated),1,0%,8,2%,?
COCCNC(=S)N/N=C(\C)CCc1ccc2c(c1)OCO2,0,-8%,-2,3%,-1%
CC(C)CC(c1nnnn1C(C)C)N1CCN(c2cccc(Cl)c2)CC1 (configuration not stated),84*,1%,-18,5%,-9%
Cc1cc(C)cc(NC(=O)CN2CCN(c3ccccc3)CC2)c1,5,5%,3,10µM*,-1%
CCO[C@H]1OC(C(=O)N2CCN(C)CC2)=C[C@@H](c2csc3ccccc23)[C@@H]1CCCO,0,-7%,-16,20µM*,-2%
Cc1noc(C)c1COc1cccc(C(=O)OCC(=O)N2CC(=O)Nc3ccccc32)c1,5,-2%,6,-14%,2.8µM*
C/C(=N/Nc1ccc([N+](=O)[O-])cc1)c1ccc(C)cc1C,2,-17%,-13,9%,-12%
CCn1nc(NC(=O)c2ccccc2)c2cc3cccc(C)c3nc21,2,0%,?,22µM*,-15%
CC(C)N(C(=O)NC(=O)Nc1ccccn1)S(C)(=O)=O,0,-1%,0,11%,0%
COc1ccc(OC)c(-c2c3cc(O)c(=O)cc-3oc3cc(O)c(O)cc23)c1,147*,-17%,1,0%,1%
CCN1/C(=C/c2ccc3ccccc3[n+]2CC)C=Cc2ccccc21,-1,13µM*,18,·,?
CCc1ccc(N=Nc2ccc(O)c3[nH]cnc23)cc1,20,8.9µM*,10,-11%,?
OCC[n+]1ccc(/C=C/c2c[nH]c3ccccc23)cc1,8,3.5µM*,1,13%,?
CC(C)(C)n1ncc2c(=O)n(Cc3ccc(SC(=O)O)cc3Cl)cnc21,1,·,1,·,3%
CC(C)/C=C1\CC/C(=C\c2ccc(N(C)C)cc2)C1=O,64*,?,-24,0%,-5%
COc1ccccc1N1N=C(c2ccc([N+](=O)[O-])cc2)CC1c1ccccc1 (configuration not stated),69*,-953%,-16,-11%,2.5µM*
COc1ccc2c(c1)c1nc3ccccc3nc1n2Cc1ccc(OC(C)C)c(OC)c1,1,22µM*,14,0%,-27%
CCOC(=O)c1c(NC(=O)c2nc(S(C)(=O)=O)ncc2Cl)sc(C(C)=O)c1C,-1,2%,9,·,-2%
Cc1nc(-c2ccc(F)cc2)sc1CCNC(=O)c1ccccc1C(F)(F)F,1,-2%,-19,·,-1%
CCc1ccccc1NC(=O)CCC(=O)N1CC(C)Oc2ccc(C)cc21 (configuration not stated),2,0%,5,·,-2%
CN1CCN(c2nc3ccccc3nc2NS(=O)(=O)c2ccc(Br)cc2)CC1,2,10µM*,22,16%,-10%
COC(=O)c1ccccc1NC(=O)COc1ccccc1C(=O)Nc1ccccc1,0,·,·,·,-3%
C=C(C)C(=O)Oc1ccc(N2C(=O)CCC2=O)cc1,-1,?,51,22µM*,0%
SMILES,TRPML1 ag,Vif-APOBEC3F blk,TRPML1 inh,AT treatment,Vif-APOBEC3G blk
Cc1cccc(C(=O)NCCC(=O)N2CCc3ccccc3C2)c1,1,-4%,-6,-29%,0%
Cc1cc(C)c2c(N)c(C(=O)NN)sc2n1,·,1%,·,18µM*,-3%
COc1ccc(C)cc1Nc1n[n+](-c2ccccc2)c(-c2cc([N+](=O)[O-])cc(OC)c2O)s1,1,22µM*,-10,-6%,-9%
CCOc1ccc(NC(=O)/C(C#N)=C\c2ccc(N3CCCC3)c(C)c2)cc1,14,11µM*,-3,·,?
Cc1cc(/C=C2\NC(=S)N(C)C2=O)ccc1N1CCCC1,94*,?,-11,1%,6.3µM*
Cc1ccc(Cn2c(CN3CCC(C(=O)NCc4cccnc4)CC3)cc3ccccc32)cc1,2,-2%,-10,·,-1%
C#CCOCCOCCOCCNc1nc(N2CCN(C(=O)[C@H](CCCCN)n3cc(C(N)CO)nn3)CC2)nc(N2CCN(C(=O)[C@H](CCC(=O)O)n3cc(C(N)CC(C)C)nn3)CC2)n1 (some centres not stated),·,·,·,40µM*,·
Cc1ccc(S(=O)(=O)N2C[C@@H]3[C@H]4CC[C@H](C4)[C@@H]3[C@@H](C)[C@@H]2C2CCCCC2=O)cc1 (some centres not stated),92*,4%,-10,-2%,0%
Cc1ccc2c(c1)C(c1ccccc1)N(C(=O)Cc1ccc(F)cc1)CC(=O)N2 (configuration not stated),-1,4%,11,·,-7%
Nc1c(C(=O)Nc2ccc(C(=O)O)cc2)sc2nc3c(cc12)CCCC3,-1,-2%,19,·,-1%
Cc1cccc(-n2cc(-c3ccccc3)c3c(N4CCOCC4)ncnc32)c1,2,-1%,-14,3%,-7%
OC(C#Cc1ccccn1)c1cccs1 (configuration not stated),0,-26%,-11,14µM*,0%
O=S(=O)(Nc1nc2ccccc2nc1N1CCc2ccccc2C1)c1ccc(Br)cc1,0,22µM*,24,-3%,-22%
N#Cc1cc(C(=O)c2cc(F)ccc2O)cn(-c2nccs2)c1=O,124*,?,-14,0%,?
CC(C)OP(=O)(OC(C)C)C(O)c1ccc(N(C)C)cc1 (configuration not stated),0,8%,4,5µM*,0%
COC(=O)[C@H]1[C@H]2C[C@@H]3c4[nH]c5cc(OC)ccc5c4CCN3C[C@H]2C[C@@H](OC(=O)c2cc(OC)c(OC)c(OC)c2)[C@@H]1OC,1,?,-8,-7%,-13%
CC/C(=C\c1ccc(C(=O)OC)cc1)c1cc(OC)cc2oc3ccccc3c12,1,·,·,·,-3%
C=CC[C@H](c1ccc(F)cc1)N(CC(C)C)S(=O)(=O)C=C,21,·,·,·,-11%
Cc1ccc(/C=N/NC(=O)Cn2nnc(N)n2)cc1,1,2%,16,25µM*,-6%
O=C1NC(=Nc2ccc(O)cc2)S/C1=C/c1ccco1,1,-1%,-16,-1%,11µM*
Cc1ccc(S(=O)(=O)Nc2nc3n(n2)C(c2ccc(Cl)cc2)C=C(c2ccccc2)N3)cc1 (configuration not stated),1,?,8,·,-28%
COc1ccc(-n2nc(C(=O)NCCc3ccc(Cl)cc3)c3c4ccccc4n(C)c3c2=O)cc1,3,·,18,·,·
COCCCNC(=O)c1ccc(-n2c(-c3ccccc3)cc3c2CCC(C)C3)cc1 (configuration not stated),2,0%,-8,·,-20%
O=C1/C(=C/c2cccnc2)SC(=S)N1Cc1ccco1,0,-6%,-4,·,?
